Data: PubChem BioAssay (NCI)
About 83,000 compounds went through this panel and 20% of them were active in at least one assay; those are over-represented in the sample as a whole.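 Plates (96-well) were seeded with cells, treated with compound at one concentration, and incubated for 48 hours before percent growth was determined.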

Columns and labels:
Experiment in all cases: NCI-60 one-dose screen, 48 h (100 = growth as untreated, 0 = no growth, -100 = all killed)
Details in all cases: 10 µM unless noted; active means growth percent below 10; inactive means the rest
NCI-H23 lung = test system: NCI-H23 lung
NCI-H226 lung = test system: NCI-H226 lung
NCI-H322M lung = test system: NCI-H322M lung
HOP-62 NSCLC = test system: HOP-62 NSCLC
NCI-H460 lung = test system: NCI-H460 lung
786-0 renal = test system: 786-0 renal
MDA-MB-231 breast = test system: MDA-MB-231 breast
SF-268 CNS = test system: SF-268 CNS
SF-539 CNS = test system: SF-539 CNS
M14 melanoma = test system: M14 melanoma
U251 CNS = test system: U251 CNS
PC-3 prostate = test system: PC-3 prostate
SK-MEL-28 melanoma = test system: SK-MEL-28 melanoma
UO-31 renal = test system: UO-31 renal
OVCAR-3 ovarian = test system: OVCAR-3 ovarian
SW-620 colon = test system: SW-620 colon
MCF7 breast = test system: MCF7 breast
HCT-116 colon = test system: HCT-116 colon
KM12 colon = test system: KM12 colon
UACC-62 melanoma = test system: UACC-62 melanoma

Measured: growth

CC(C)C1c2ccc(O)cc2Oc2nc(N)c(C#N)c(N)c21 (centres undefined)
inactive: NCI-H23 lung 105% | NCI-H226 lung 93.6% | NCI-H322M lung 93.8% | HOP-62 NSCLC 92.9% | NCI-H460 lung 107% | 786-0 renal 96.1% | MDA-MB-231 breast 89.9% | SF-268 CNS 112% | SF-539 CNS 93.5% | M14 melanoma 129% | U251 CNS 95.8% | PC-3 prostate 92.1% | SK-MEL-28 melanoma 117% | UO-31 renal 89.2% | OVCAR-3 ovarian 124% | SW-620 colon 115% | MCF7 breast 124% | HCT-116 colon 103% | KM12 colon 103%

CC(C)N=C(NC(C)C)N1CC1
inactive: NCI-H23 lung 113% | NCI-H226 lung 108% | NCI-H322M lung 118% | HOP-62 NSCLC 108% | NCI-H460 lung 116% | 786-0 renal 116% | MDA-MB-231 breast 96.9% | SF-268 CNS 108% | SF-539 CNS 103% | M14 melanoma 128% | U251 CNS 105% | PC-3 prostate 112% | UACC-62 melanoma 105% | SK-MEL-28 melanoma 106% | UO-31 renal 113% | OVCAR-3 ovarian 109% | SW-620 colon 110% | MCF7 breast 102% | HCT-116 colon 111% | KM12 colon 110%

CC(N)Cc1ccc(O)cc1 (centres undefined)
inactive: NCI-H23 lung 108% | NCI-H226 lung 99.2% | NCI-H322M lung 95.5% | HOP-62 NSCLC 111% | NCI-H460 lung 109% | 786-0 renal 98.6% | MDA-MB-231 breast 106% | SF-268 CNS 99.4% | SF-539 CNS 117% | M14 melanoma 99.9% | U251 CNS 106% | PC-3 prostate 98.8% | UACC-62 melanoma 105% | SK-MEL-28 melanoma 124% | UO-31 renal 79.3% | OVCAR-3 ovarian 108% | SW-620 colon 103% | MCF7 breast 100% | HCT-116 colon 100% | KM12 colon 107%
